Only some compounds are listed: those with a hit (about 1.3% of all), similar ones and a draw of the others.
TrxR1 substrate: qHTS Assay for Substrates of Mammalian Selenoprotein Thioredoxin Reductase 1 (TrxR1): qHTS; actives 0.01% (n = 390,000); Potency, µM (top dose mostly 114 µM), without a hit: at the highest dose activity change, negative = substrate turnover; AID 588456, 2011; Thioredoxin reductase 1, cytoplasmic (Rattus norvegicus), O89049; purified TrxR1 substrate turnover, NADPH consumption readout; also: potency is read from the fitted curve at half-maximal effect; nearly all actives have a fitted effect of over 50% in size
Target sequence (O89049 whole entry, looked up): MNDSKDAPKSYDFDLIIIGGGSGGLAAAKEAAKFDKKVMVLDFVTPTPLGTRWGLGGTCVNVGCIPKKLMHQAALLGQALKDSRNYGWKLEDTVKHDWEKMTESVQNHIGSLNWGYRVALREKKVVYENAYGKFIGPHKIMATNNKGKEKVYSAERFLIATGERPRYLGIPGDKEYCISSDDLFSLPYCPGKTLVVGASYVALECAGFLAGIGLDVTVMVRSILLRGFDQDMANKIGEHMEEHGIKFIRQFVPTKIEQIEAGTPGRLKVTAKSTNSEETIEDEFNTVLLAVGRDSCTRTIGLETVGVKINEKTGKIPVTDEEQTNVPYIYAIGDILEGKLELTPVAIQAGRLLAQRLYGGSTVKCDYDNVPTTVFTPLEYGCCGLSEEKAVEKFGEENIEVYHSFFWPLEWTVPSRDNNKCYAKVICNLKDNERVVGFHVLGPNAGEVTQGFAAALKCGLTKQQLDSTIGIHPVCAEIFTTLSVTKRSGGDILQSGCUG
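Rat TrxR1, dispensed at 90 nM, was prereduced with 400 uM NADPH (final) for 5 min at ~22 deg C, then incubated with compound 15 min before 400 uM selenite. A first-read NADPH fluorescence drop versus no-compound background flagged substrates.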
TrxR1 inh: qHTS Assay for Inhibitors of Mammalian Selenoprotein Thioredoxin Reductase 1 (TrxR1): qHTS; Thioredoxin reductase 1, cytoplasmic (Rattus norvegicus), O89049; recombinant rTrxR1, NADPH fluorescence consumption, selenite substrate; Potency, µM (top dose mostly 114 µM), for inactives: at the highest dose activity change, negative = inhibition, usual class: inhibitors; actives 1% (n = 390,000); also: potency is read from the fitted curve at half-maximal effect; nearly all actives have a fitted effect of over 65% in size
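Rat TrxR1 (90 nM in the dispensed reagent) was pre-reduced with 400 uM NADPH for 5 min at room temperature, then incubated with compound for 15 min. After 400 uM selenite was added, NADPH fluorescence (Ex 340/Em 450 nm) was followed for 8 min.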
Pin1 inh: qHTS Assay to Find Inhibitors of Pin1; AID 504891, 2011; Potency, µM (series often up to 115 µM), for the others: at the highest dose activity, negative = inhibition, usual class: inhibitors; Peptidyl-prolyl cis-trans isomerase NIMA-interacting 1 (Homo sapiens), Q13526; actives 0.009% (n = 390,000); Pin1 FP peptide displacement, HiFluor488, 10 min; active = well fitted inhibition curve with a large enough effect in the polarisation, with a control signal flat, not every such curve was filed as active; inconclusive = small, poorly fitted or top-dose-only effect, or effect the other way, or a change in a side signal; inactive = no such curve, though single readings can be large or run the other way; the % refers to the polarisation; also: potency is read from the fitted curve at half-maximal effect
Target sequence (Q13526 whole entry, looked up): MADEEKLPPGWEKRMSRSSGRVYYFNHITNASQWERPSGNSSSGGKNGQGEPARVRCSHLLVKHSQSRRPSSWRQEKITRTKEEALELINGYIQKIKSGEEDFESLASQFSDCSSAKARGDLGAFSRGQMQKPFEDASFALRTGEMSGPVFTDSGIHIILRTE
GALK inh: qHTS Assay for Inhibitors of Human Galactokinase (GALK). P51570. AID 1868, 2009. Potency, µM (doses to about 57.5 µM), inactives show top-dose activity change, negative = inhibition, usual class: inhibitors. actives 0.007% (n = 270,000). Purified GALK, Kinase-Glo residual ATP luminescence; also: potency is read from the fitted curve at half-maximal effect
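GALK at 5 nM final was combined with compound, 35 uM ATP and 100 uM galactose in HEPES pH8.0 with MgCl2 and DTT. The reaction ran one hour at room temperature before luminescent ATP detection.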
GCN5L2 inh: qHTS Assay for Inhibitors of GCN5L2; Histone acetyltransferase KAT2A (Homo sapiens), Q92830; GCN5L2 HAT assay, ThioGlo1 CoA-SH fluorescence; Potency, µM (doses to about 58.9 µM), for the others: at the highest dose activity change, negative = inhibition, hits mostly inhibitors; actives 0.21% (n = 390,000); AID 504327, 2011; also: potency is read from the fitted curve at half-maximal effect
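Free CoA generated was detected with ThioGlo1 (50uM) fluorescence at Ex340nm/Em540nm, read immediately and after 20 min at room temperature. Enzyme, 20 nM in HEPES pH 7.5 buffer, saw compounds 15 min before adding 75uM H3(1-25) peptide and 70uM acetyl-CoA.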
Giardia killer: Small Molecules that selectively kill Giardia lamblia: qHTS; Giardia lamblia trophozoite viability; activity change, % at 7.66 µM, hits read low; actives 0.15% (n = 340,000); AID 540267, 2011; in the data active = activity change below about -80%; inconclusive = between about -30% and that limit;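 also: parasites exposed to compound for two days anaerobically before the ATP read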
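Compounds were tested on trophozoites seeded at 100 cells/well and held 48 hrs at 37 deg C anaerobically. An ATP-based luminescent kit measured the remaining live cells.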
* = called active by the depositor; ? = inconclusive; nt = no result shown; ! = a repeat was not active; [ ] = dose if it differs, or a comment. Unless noted, calls follow the shape of the dose curve; as a rule, active = well fitted curve in the direction sought with a large enough effect; inconclusive = small, poorly fitted or top-dose-only effect, or another doubt; inactive = no such curve, though single readings can be large; an effect the other way counts as inactive or inconclusive. % is scaled to controls: 0 for no effect and ±100 for the full control effect.

SMILES	TrxR1 substrate	TrxR1 inh	Pin1 inh	GALK inh	GCN5L2 inh	Giardia killer
O=C1C2C3C=CC(CO)(O3)C2C(=O)N1c1ccccc1-c1ccccc1 (stereo not given)	7.6%	0.891µM*	2.5%	-0.4%	?	26.2
CC1OC(OCC2OC(Oc3cc(O)c4c(c3)OC(c3ccc(O)cc3)CC4=O)C(O)C(O)C2O)C(O)C(O)C1O (stereo not given)	nt	nt	nt	nt	-9.7%	nt
Cc1cccc(-n2nnnc2S(C)(=O)=O)c1	-6.4%[57.1 µM]	1.78µM*	?	nt	-0.6%	nt
CC1CCN(c2ccc(-c3cccc(NS(=O)(=O)c4ccc(F)cc4F)c3)nn2)CC1	-13.2%[57.1 µM]	-7.8%[57.1 µM]	26.0%	nt	-22.8%	nt
Cn1cnc([N+](=O)[O-])c1Sc1nc(N)nc2c1ncn2Cc1ccccc1	-7.6%	6.31µM*	-6.1%	nt	nt	15.3
CC(=O)n1cc(N(C(=O)CCl)c2ccc(C)cc2)c2ccccc21	-3.4%	2µM*	-18.6%	-14.4%	-3.3%	0.2
CCCn1cnc2c(Sc3c([N+](=O)[O-])ncn3C)nc(N)nc21	-3.7%	3.16µM*	-3.1%	nt	nt	10.4
COCCN(CCOC)Cc1c(O)ccc2c1O/C(=C\c1ccc(C)o1)C2=O	?	50.1µM*	?	-2.1%	-22.7%	-14.7
CCCCCc1cc[n+](CC(=O)c2ccccc2)cc1	10.2%[0.0914 µM]	2.2%	nt	nt	nt	nt
Cc1cc2c(s1)c1cnn(Cc3ccc(Br)cc3)c(=O)c1n2C	nt	nt	3.9%	nt	nt	nt
O=C(CCN1CCCC1)c1cccs1	4.7%[57.1 µM]	0.398µM*	2.6%	-2.2%	2.7%	22.9
Cn1nc(-c2ccccn2)nc2c(=O)n(C)c(=O)nc1-2	35.5µM*	?	nt	1µM*	-5.4%	-7.5
O=C(CCN1CCCCCC1)c1ccccc1	10.4%[11.4 µM]	0.891µM*	0.1%	-5.1%	0.7%	5.2
CCc1cccc(C)c1NC(=O)c1ccoc1C	-1.4%	20µM*	1.5%	1.8%	0.8%	-1.0
O=c1[nH]c(=O)n(Cc2ccc(Oc3ccccc3)cc2)cc1Br	nt	nt	nt	nt	-3.1%	nt
O=C(NCCc1ccccc1)c1cc(-c2ccccc2)nc2n[nH]c(-c3ccccc3)c12	-1.5%	7.1%	3.0%	nt	-4.0%	nt
CCOC(=O)[C@H]1[C@H]2COc3ccc(C)cc3[C@@H]2N2C(=O)CN(Cc3ccco3)C(=O)[C@@]12C	3.1%	56.2µM*	-4.6%	nt	0.2%	-7.0
Cc1ccc(-c2nc(CS(=O)CC(=O)NC3CCC(C)CC3)c(C)o2)cc1 (stereo not given)	21.6%[57.1 µM]	15.8µM*	0.7%	2.1%	-8.1%	21.7
CN(C)c1ccc(NC2=C(Cl)C(=O)c3ccccc3C2=O)cc1	3.9%	2.82µM*	?	nt	-10.1%	-2.2
CC(=O)c1cc(-c2ccccc2)n(CCC(=O)NCCc2ccccc2)c1C	1.5%[57.1 µM]	3.3%[57.1 µM]	-9.3%	nt	-0.2%	nt
N#Cc1c(NC(=O)/C=C/c2ccco2)sc2c1CCCC2	-7.1%	39.8µM*	16.0%	0.5%	44.8%	5.9
CN1CCN(C(c2ccccn2)c2cc(Cl)c3cccnc3c2O)CC1 (stereo not given)	-6.7%	?	-7.2%	12.9%	-16.0%	6.6
CCOC(=O)c1c(N2C(=O)C3C4C=CC(O4)C3C2=O)sc2c1CCCC2 (stereo not given)	-1.8%	12.6µM*	1.9%	1.8%	nt	-1.7
CCCN1C(=O)/C(=c2\sc3nc(=O)c(Cc4ccc(C)cc4)nn3c2=O)c2ccccc21	-6.6%	?	nt	2.7%	-6.8%	22.1
O=C1CCCC2=C1C(c1cccc(O)c1)C1=C(N2)c2ccccc2C1=O (stereo not given)	-12.7%	79.4µM*	4.0%	10.0%	-1.5%	-17.5
SMILES	TrxR1 substrate	TrxR1 inh	Pin1 inh	GALK inh	GCN5L2 inh	Giardia killer
Cc1nc(C)c(C(=O)Nc2ncc([N+](=O)[O-])s2)o1	-1.2%[57.1 µM]	2.4%[57.1 µM]	17.0%	8.4%	?	-87.7*
COC(=O)N/N=C/c1ccc([N+](=O)[O-])o1	-9.3%	?	-28.3%	-3.8%	-2.4%	?
COc1ccc(Cl)cc1NC(=S)NCCCN1CCCC1=O	2.1%	-29.4%	-5.3%	-1.9%	1.9%	0.5
Cc1nnc(SCC2=C(C(=O)O)N3C(=O)C(NC(=O)COc4ccc(F)cc4)C3SC2)s1 (stereo not given)	-3.7%	3.98µM*	?	nt	-6.8%	13.9
Cc1ccc(S(=O)(=O)NCC(C)n2nc(C)cc2C)cc1 (stereo not given)	-1.1%	0.8%	?	-0.2%	-3.6%	-4.5
COc1cc(CN2CCN(C(=O)CC(C)C)CC2)cc(OC)c1OC	-1.6%	-1.6%	-14.5%	-1.4%	38.8%	2.6
COCc1nn2c(=O)cc(N3CCNCC3)nc2s1	nt	nt	-0.4%	nt	nt	nt
O=C(NNC(=O)c1cc(-c2ccco2)nc2ccccc12)c1ccccc1	178.0%	-8.8%	-12.0%	3.6%	-21.6%	5.6
CCOC(=O)N1C=CC=C[C@@H]2[C@@H](N3C(=O)c4ccccc4C3=O)C(=O)N21	6.6%	15.8µM*	-6.4%	2.6%	0.2%	-1.0
COC(=O)c1ccc2c(c1)C(C)(C)C(/C=C/c1ccccc1O)=[N+]2C	58.0%	79.4µM*	?	-0.7%	?	10.1
COc1ccc(/C(C)=N/Nc2nc(C)c(C(C)=O)s2)cc1	1.5%	17.6%	0.6%	2.0%	-0.7%	-10.2
Nc1c(N=Nc2ccc([N+](=O)[O-])cc2)c(S(=O)(=O)O)cc2cc(S(=O)(=O)O)c(/C=C/c3ccccc3)c(O)c12	-15.4%	18.9%	nt	nt	nt	nt
Cc1nnc(SCC2=C(C(=O)O)N3C(=O)C(NC(=O)COc4ccccc4)C3SC2)s1 (stereo not given)	-0.2%[57.1 µM]	7.94µM*	nt	nt	-1.3%	3.7
CCOC(=O)/C(=C/c1ccc(OC(=O)c2ccccc2)cc1)C(C)=O	-0.1%	14.1µM*	1.0%	nt	-5.2%	-3.1
O=C(O)CSc1cc(NS(=O)(=O)c2cccc([N+](=O)[O-])c2)c2ccccc2c1O	?	-5.0%	?	?	41.1%	-81.0*
Cc1ccc(CN=c2c([N+](=O)[O-])nn(-c3cccc(C)c3)n2O)cc1	-2.5%	-9.4%	10.3%	0.3%	-6.9%	-83.4*
C=C(CC[C@]12OC(C(=O)O)C(O)(C(=O)O)C(C(=O)O)(O1)C(OC(=O)/C=C/[C@@H](C)C[C@@H](C)CC)C2O)[C@@H](OC(C)=O)[C@H](C)Cc1ccccc1 (stereo not given in full)	3.4%	6.9%	nt	nt	nt	nt
Cc1cccc(-c2nc(CS(=O)CC(=O)NC3CCCCC3)c(C)o2)c1 (stereo not given)	-0.3%	-7.2%	0.0%	-0.7%	-1.2%	0.2

Assay outcomes as filed in PubChem BioAssay.
